# Active and inactive are the calls of the source. Rule for the calls: active = hit-call score of the fitted dose curve at least 0.9, where 1 is the maximum; inactive = score below 0.9.
# Experiments:
# [1] = BSK_MyoF_SRB: Viability Assessment in the BioMAP Diversity Plus: MyoF Assay (AID 2284267); details: primary human lung fibroblasts;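 note: total protein by SRB absorbance in parallel cultures as cytotoxicity measure; cells assessed 24 h after compound addition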
# In short: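 In this viability endpoint, fibroblasts from human lung are treated for 24 h, TCA-fixed, SRB-stained (0.1%) and read at 560 nm. Gain of signal relative to DMSO defines activity.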
# [2] = read-out: Matrix Metallopeptidase 1 (MMP1), MMP1 (gene 4312); experiment: BSK_MyoF_MMP1: BioMAP Diversity Plus: MyoF Assay for Matrix Metallopeptidase 1 (MMP1) Biomarker Activity (AID 2284268); details: primary human lung fibroblasts
# In short: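 Lung fibroblast cultures were dosed with test chemicals and, after 24 h, MMP1 levels were measured by ELISA; responses were referenced to DMSO and analysed for increases.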
# [3] = read-out: TIMP metallopeptidase inhibitor 1 (TIMP1), TIMP1 (gene 7076); experiment: BSK_MyoF_TIMP1: BioMAP Diversity Plus: MyoF Assay for TIMP metallopeptidase inhibitor 1 (TIMP1) Biomarker Activity (AID 2284269); details: primary human lung fibroblasts
# In short: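 Primary human lung fibroblasts, MyoF multiplex system; chemical exposure 24 h; TIMP-1 by ELISA; positive fitting direction vs DMSO control.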
# [4] = read-out: Intercellular Adhesion Molecule 1 (ICAM1), ICAM1 (gene 3383); experiment: BSK_BE3C_ICAM1: BioMAP Diversity Plus: BE3C Assay for Intercellular Adhesion Molecule 1 (ICAM1) Biomarker Activity (AID 2284278); details: primary human bronchial epithelial cells;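 note: cell-surface ICAM-1 protein level quantified by ELISA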
# In short: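 hu bronchial epithelial primary cells, 24 h cpd exposure, ICAM-1 ELISA; gain-of-signal fit vs DMSO baseline.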
# [5] = read-out: Interferon-inducible T-cell alpha chemoattractant (ITAC), CXCL11 (gene 6373); experiment: BSK_BE3C_ITAC: BioMAP Diversity Plus: BE3C Assay for Interferon-inducible T-cell alpha chemoattractant (ITAC) Biomarker Activity (AID 2284279); details: primary human bronchial epithelial cells
# In short: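 Steps: dose human bronchial epithelial cells with chemical; incubate 24 h; measure I-TAC by ELISA; fit endpoint in positive direction against DMSO control. Cytotoxicity was checked in parallel cultures by SRB staining at harvest.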
# [6] = read-out: Interleukin-8 (IL8), CXCL8 (gene 3576); experiment: BSK_BE3C_IL8: BioMAP Diversity Plus: BE3C Assay for Interleukin-8 (IL8) Biomarker Activity (AID 2284280); details: primary human bronchial epithelial cells
# In short: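 Measured at 24 h after treatment, IL-8 from human primary bronchial epithelial cells is determined by ELISA, and the response is modelled as increasing relative to DMSO negative control.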
# [7] = read-out: Epidermal growth factor receptor (EGFR), EGFR (gene 1956); experiment: BSK_BE3C_EGFR: BioMAP Diversity Plus: BE3C Assay for Epidermal growth factor receptor (EGFR) Biomarker Activity (AID 2284281); details: primary human bronchial epithelial cells
# In short: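 Measured 24 h after dosing in primary human bronchial epithelial cultures, EGFR was read by ELISA; gain of signal over DMSO control defined activity.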
# KRT18 (gene 3875) = experiment: BSK_BE3C_Keratin818: BioMAP Diversity Plus: BE3C Assay for Keratin 818 Biomarker Activity (AID 2284282); details: primary human bronchial epithelial cells
# In short: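 In this multiplexed primary-cell system, bronchial epithelial cells were dosed and harvested at 24 h. Keratin 8/18 was determined by ELISA and analysed for increases over DMSO controls.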
# [8] = read-out: Matrix Metallopeptidase 9 (MMP9), MMP9 (gene 4318); experiment: BSK_BE3C_MMP9: BioMAP Diversity Plus: BE3C Assay for Matrix Metallopeptidase 9 (MMP9) Biomarker Activity (AID 2284283); details: primary human bronchial epithelial cells
# In short: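 BE3C, human bronchial epithelial primary cells; 24 h post-dose; MMP-9 by ELISA; positive fit vs DMSO; SRB (0.1%, TCA-fixed, 560 nm) parallel cytotox.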
# [9] = read-out: Plasminogen activator inhibitor-1 (PAI1), SERPINE1 (gene 5054); experiment: BSK_CASM3C_PAI1: BioMAP Diversity Plus: CASM3C Assay for Plasminogen activator inhibitor-1 (PAI1) Biomarker Activity (AID 2284284); details: primary human coronary artery smooth muscle cells;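 note: PAI-1 protein level measured by ELISA 24 h after dosing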
# [10] = read-out: Monocyte Chemoattractant Protein-1 (MCP1), CCL2 (gene 6347); experiment: BSK_hDFCGF_MCP1: BioMAP Diversity Plus: hDFCGF Assay for Monocyte Chemoattractant Protein-1 (MCP1) Biomarker Activity (AID 2284285); details: primary human foreskin fibroblasts
# In short: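 MCP-1 ELISA readout was taken 24 hours after dosing primary human dermal fibroblasts in the hDFCGF system, with DMSO as baseline. Parallel sulforhodamine B staining of total protein tracked overt cytotoxicity.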
# [11] = read-out: Intercellular Adhesion Molecule 1 (ICAM1), ICAM1 (gene 3383); experiment: BSK_hDFCGF_ICAM1: BioMAP Diversity Plus: hDFCGF Assay for Intercellular Adhesion Molecule 1 (ICAM1) Biomarker Activity (AID 2284287); details: primary human foreskin fibroblasts
# In short: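 ICAM-1 ELISA readout 24 h after dosing, DMSO as baseline, in human dermal foreskin fibroblast cultures. Cytotoxicity checked in parallel wells by SRB staining (0.1% SRB, 10% TCA fixation, 560 nm).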
# [12] = read-out: TIMP metallopeptidase inhibitor 2 (TIMP2), TIMP2 (gene 7077); experiment: BSK_hDFCGF_TIMP2: BioMAP Diversity Plus: hDFCGF Assay for TIMP metallopeptidase inhibitor 2 (TIMP2) Biomarker Activity (AID 2284289); details: primary human foreskin fibroblasts
# In short: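 Primary human foreskin fibroblasts in the hDFCGF system, dosed for 24 h; TIMP-2 level measured by ELISA, fitted in the positive direction against DMSO; cytotoxicity checked in parallel by sulforhodamine B total protein staining.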
# [13] = read-out: Thrombomodulin, THBD (gene 7056); experiment: BSK_LPS_Thrombomodulin: BioMAP Diversity Plus: LPS Assay for Thrombomodulin Biomarker Activity (AID 2284296); details: primary human HUVEC with PBMC
# In short: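 Thrombomodulin on the surface of LPS-activated endothelial/PBMC co-cultures was quantified by ELISA at 24 hours post-dosing, with DMSO as baseline. Parallel SRB total-protein staining flagged overt cytotoxicity.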
smiles,measurement,setting,value
O=Nc1ccc(O)cc1,outcome,[1],inactive
same,outcome,[2],inactive
same,outcome,[3],inactive
CC(C)C(=O)C(C)C,outcome,[1],inactive
same,outcome,[2],inactive
same,outcome,[3],inactive
c1ccc2c(c1)ccc1ncccc12,outcome,[1],inactive
same,outcome,[2],inactive
same,outcome,[3],inactive
C=CC(=O)OCC(Br)CBr (stereo unspecified),AC50,[1],20 µM (active)
same,outcome,[2],inactive
same,AC50,[3],20 µM (active)
c1ccc2c(c1)ccc1cc3c(ccc4ccccc43)cc12,outcome,[1],inactive
same,outcome,[2],inactive
same,outcome,[3],inactive
CCOc1nc(F)cc2nc(S(=O)(=O)Nc3c(Cl)cccc3C(=O)OC)nn12,outcome,[1],inactive
same,outcome,[2],inactive
same,outcome,[3],inactive
O=C(Nc1ccccc1SSc1ccccc1NC(=O)c1ccccc1)c1ccccc1,outcome,[1],inactive
same,outcome,[2],inactive
same,outcome,[3],inactive
COc1ccc2nc(N)sc2c1,outcome,[1],inactive
same,outcome,[2],inactive
same,outcome,[3],inactive
CCO[Si](C)(OCC)OCC,outcome,[4],inactive
same,outcome,[5],inactive
same,outcome,[6],inactive
same,outcome,[7],inactive
same,outcome,KRT18 (gene 3875),inactive
same,outcome,[8],inactive
same,outcome,[9],inactive
same,outcome,[10],inactive
same,outcome,[11],inactive
same,outcome,[12],inactive
same,outcome,[13],inactive
O=C1CCCN1CCO,outcome,[4],inactive
same,outcome,[5],inactive
same,outcome,[6],inactive
same,outcome,[7],inactive
same,outcome,KRT18 (gene 3875),inactive
same,outcome,[8],inactive
same,outcome,[9],inactive
same,outcome,[10],inactive
same,outcome,[11],inactive
same,outcome,[12],inactive
same,outcome,[13],inactive

# — PubChem BioAssay (EPA / NIEHS)
